LYPLA1 counter: blocks human lysophospholipase 1, a PME1 counter-screen; AID 2174; recombinant LYPLA1, FP-Rh probe fluorescence polarization; inhibition, % at 5.9 µM; 320,000 tested, 0.16% active; O75608;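 active = inhibition above the mean of all tested compounds plus 3 SD, set per campaign, cut at about 14% in these data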;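 note: inhibitors block serine hydrolase probe labeling of LYPLA1 so polarization falls; 0% = enzyme with DMSO and 100% = wells lacking LYPLA1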
PAD4 inh: blocks human protein arginine deiminase 4. recombinant PAD4, RCA probe fluorescence polarization. AID 485272. inhibition, % at 6.36 µM. 330,000 tested, 0.41% active;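 active = percent inhibition above a cutoff equal to the mean of all tested compounds plus 3 SD, cut at about 15% in these data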;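 note: 0% = PAD4 with RCA probe and DMSO and 100% = probe without PAD4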
Target sequence (Q9UM07 whole entry, looked up): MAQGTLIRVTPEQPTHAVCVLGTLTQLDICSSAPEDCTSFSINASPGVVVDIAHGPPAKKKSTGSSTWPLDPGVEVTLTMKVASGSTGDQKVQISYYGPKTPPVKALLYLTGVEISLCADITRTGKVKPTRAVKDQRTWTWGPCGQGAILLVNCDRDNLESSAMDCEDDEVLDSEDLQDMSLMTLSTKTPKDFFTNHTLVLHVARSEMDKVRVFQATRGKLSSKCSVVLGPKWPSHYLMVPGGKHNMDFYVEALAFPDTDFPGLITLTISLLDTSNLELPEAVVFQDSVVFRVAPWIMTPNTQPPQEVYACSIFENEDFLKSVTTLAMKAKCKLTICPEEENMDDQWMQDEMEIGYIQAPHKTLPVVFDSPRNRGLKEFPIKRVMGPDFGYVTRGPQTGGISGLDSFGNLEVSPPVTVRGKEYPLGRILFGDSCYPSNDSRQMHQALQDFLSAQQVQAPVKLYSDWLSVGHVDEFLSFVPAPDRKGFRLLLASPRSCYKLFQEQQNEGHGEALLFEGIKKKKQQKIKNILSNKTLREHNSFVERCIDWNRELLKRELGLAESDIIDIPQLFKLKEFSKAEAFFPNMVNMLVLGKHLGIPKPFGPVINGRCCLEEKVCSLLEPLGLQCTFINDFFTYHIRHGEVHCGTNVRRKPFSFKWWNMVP
GSTO1 counter: counter-screen for RBBP9 inhibitors: inhibitors of human GSTO1 | P78417 | recombinant GSTO1, activity-based probe fluorescence polarization | inhibition, % at 5.96 µM | 300,000 tested, 1.1% active;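 active = inhibition above the campaign mean inhibition plus 3 SD, cut at about 35% in these data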;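 note: 0% = GSTO1-1 with DMSO and 100% = wells lacking GSTO1-1 enzyme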
LYPLA2 counter: counter-screen for PME1 inhibitors: inhibitors of human LYPLA2 | recombinant LYPLA2, FP-Rh probe fluorescence polarization | 320,000 tested, 0.38% active | O95372 | inhibition, % at 5.9 µM;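 active = inhibition above the screen-wide mean plus 3 SD, limit set per campaign, cut at about 26% in these data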;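 note: 0% = LYPLA2 with DMSO and 100% = wells lacking LYPLA2 enzyme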
Fam108B counter: blocks mouse Fam108B hydrolase in RBBP9 counter-screen; recombinant Fam108B, FP-Rh probe fluorescence polarization; inhibition, % at 9.51 µM; 300,000 tested, 0.33% active;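 active = inhibition above the screen mean inhibition plus 3 SD, computed separately per campaign, cut at about 18% in these data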;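 note: inhibitors lower polarization as less probe binds the enzyme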
PME-1 inh: PME-1 (human) inhibition. Q9Y570. recombinant PME-1, FP-Rh probe fluorescence polarization. inhibition, % at 5.9 µM. 320,000 tested, 0.53% active;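 active = inhibition above the campaign mean of all compounds plus 3 SD, cut at about 26% in these data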;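 note: competitive labeling of PME-1 active site by serine hydrolase directed probe; 0% = PME-1 with DMSO and 100% = wells lacking PME-1 enzyme; inhibitors block probe labeling so polarization falls and inhibition rises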
Starred values were filed as active, the others as inactive; . = not tested or not shown. Sampled rows, rich in hits. Any-hit rate of the full collection: about 1.8%.

SMILES	LYPLA1 counter	PAD4 inh	GSTO1 counter	LYPLA2 counter	Fam108B counter	PME-1 inh
Cc1ccc(S(=O)(=O)N2CCOCC2)cc1NC(=O)COC(=O)c1ccccc1OCc1c(C)noc1C	-3	3	2	1	2	32*
COc1ccc2ccccc2c1/C=N/NC(=S)Nc1cc(S(=O)(=O)N2CCOCC2)ccc1N1CCOCC1	-4	3	-9	-12	-4	-3
O=C(c1ccco1)[C@@H]1[C@@H]2C(=O)N(c3ccccc3)C(=O)[C@@H]2C2c3ccccc3C=CN21 (stereo partly specified)	4	-1	37*	4	7	3
CCN1CC=C2C(C#N)=C(N)C(C#N)(C#N)C(CCc3ccccc3)C2C1 (stereo unspecified)	2	20*	1	2	0	4
Cc1ccc(NC(=O)c2cccc(C(=O)Nc3ccc(C)cc3C(=O)O)c2)c(C(=O)O)c1	1	-1	-43	-3	-5	2
O=C(NC1CCCc2ccccc21)C1CCN(S(=O)(=O)c2ccccc2F)CC1 (stereo unspecified)	-4	-3	5	3	-6	58*
Cc1cc(O)cc(C)c1Cl	1	5	8	8	8	-5
CO/N=C/c1ccc(N2CCOCC2)c([N+](=O)[O-])c1	2	0	9	0	0	-6
CCCCCCCCCC(=O)N[C@@H]1c2cc(OC)c(OC)cc2C[C@H]1O	.	-3	.	.	.	.
CC1=CC(=Nc2c(C)n(C)n(-c3ccccc3)c2=O)C=C(C)C1=O	-1	-1	50*	0	0	-7
COc1cc2c(cc1OC)C(C)N(C(=O)[C@@H](NC(=O)c1ccccc1)C(C)C)CC2 (stereo partly specified)	0	0	-3	6	-3	-5
COc1ccccc1CNC(=O)CN1C(=O)NC2(CCOc3ccccc32)C1=O (stereo unspecified)	.	-1	.	.	.	.
O=C1C=C(Nc2ccc(O)cc2)C(=O)c2ccccc21	4	-15	39*	12	8	14
COc1ccc(N/C=C2/CCCCC2=O)cc1	-1	-6	5	3	4	1
CCOC(=O)c1cccc(C2=CC(=O)C[C@H](c3ccc(OC)cc3)C2)c1	3	-3	.	17	.	7
CN=c1scc(-c2cccs2)n1/N=C/c1ccc(O)c(O)c1O	-7	-7	-9	-3	2	31*
N#CCC(=O)Nc1ccc(C(=O)OCC(=O)Nc2ccccc2Sc2ccccc2)cc1	-13	-2	-35	2	6	34*
COC(=O)/C(=C(/F)Sc1cc(C)c(O)c(C)c1)C(F)(F)F	-3	16*	8	-11	-3	-6
C=CCN=c1scc(-c2ccco2)n1/N=C/c1ccc(O)c(O)c1O	-10	3	4	-11	-6	29*
Cc1ccc(N2C(=O)CS/C2=C(\C(Cl)=C(Cl)Cl)[N+](=O)[O-])cc1	-2	-20	54*	-4	6	7
CCCN1CCC(=O)N(CCO)CC1	-2	0	9	-1	0	-3
CC(C)(C)OC(=O)NCCCCCNC(=O)c1ncn(Cc2ccccc2)c1C(=O)NCCCCCNC(=O)OC(C)(C)C	.	-9	.	.	.	.
CN(C)c1ccc(NC(=O)Nc2ccc3snnc3c2)cc1	-9	-1	10	1	9	32*
COc1ccc(CCNS(=O)(=O)CCNC(=O)c2ccc3c(c2)OCO3)cc1	-1	-1	3	7	4	-3
Cc1cc(C)cc(NC2=C(N)C(=O)c3ccccc3C2=O)c1	1	13	22	22	3	6
SMILES	LYPLA1 counter	PAD4 inh	GSTO1 counter	LYPLA2 counter	Fam108B counter	PME-1 inh
CC(C)c1ccc(C(C(=O)NC2CCCCC2)N(C(=O)c2csnn2)C2CC2)cc1 (stereo unspecified)	-2	2	8	-4	-3	0
Cc1sc2ncnc(NCCCN3CCCC3=O)c2c1C	-2	0	37*	-9	0	-1
COc1ccc(OC)c(N2C(=O)CC(NNC(=O)c3ccc4c(c3)OCO4)C2=O)c1 (stereo unspecified)	.	1	.	.	.	.
Cn1c(=N)n(CC(=O)c2ccc(Br)cc2)c2ccccc21	1	1	12	1	17	32*
CCC(=O)Nc1nc(C)c(-c2csc(Nc3cccc(O)c3)n2)s1	4	-2	1	12	16	30*
O=C(NN1C(=O)/C(=C/c2cc([N+](=O)[O-])ccc2O)SC1=S)c1ccccc1O	-7	-5	67*	-1	2	4
Nc1c(C(=O)Nc2ccc(F)cc2)sc2nc(-c3ccco3)ccc12	-14	-8	9	-13	10	58*
CON(C)C(=O)C[C@@H]1C[C@H](OC(=O)c2ccc([N+](=O)[O-])cc2)CN1C(=O)OC(C)(C)C	.	-2	.	.	.	.
Cc1ccc(NC(=O)Cn2c(=O)c(C)nc3ccccc32)cc1	0	-7	-1	12	-2	-3
O=C(O)c1cc(NN=Nc2ccc(Br)cc2)cc([N+](=O)[O-])c1	9	-2	10	6	2	40*
CC(C)Cc1nnc(NC(=O)CSc2nc(O)c(-c3ccccc3)c(=O)[nH]2)s1	-1	8	71*	-3	-2	3
O=c1ccc(-c2ccccc2)nn1Cc1ccc(Cl)cc1	-3	-3	-4	38*	-4	4
N#CCSc1nc2c(cc1C#N)CCCCCC2	0	1	2	-5	-2	44*
CC(C)=CCC/C(C)=C/CNC(=O)C[C@H]1C[C@H](C(=O)N(C(C)C)C(C)C)[C@@]2(C)c3[nH]c4cc(CCC(=O)N(C)C)ccc4c3CCN2C1=O	.	4	.	.	.	.
CC[C@@]1(C(=O)OC)N[C@H](CN(C)C(=O)C2CCCCC2)[C@@H]2C(=O)N(Cc3ccccc3)C(=O)[C@@H]21	.	-4	.	.	.	.
CCOC(=O)C1=C(C)N=c2s/c(=C\c3cccc(OCC(=O)O)c3)c(=O)n2C1c1ccccc1OC (stereo unspecified)	2	6	1	2	2	1
COC(=O)N1C(=O)[C@](c2ccccc2)(C2CCCC2)N1C(=O)OC	3	-2	2	-6	-3	70*
CC(C)c1cc(Nc2cccc(O)c2)cc(C(C)C)c1O	-5	4	42*	-4	14	11
CC(=O)c1sc2nc(-c3ccco3)ccc2c1N	2	-4	39*	6	16	-7
CCn1c(=O)c(CCC(=O)NCC2CCCO2)c(C)c2c(C)nn(-c3ccc(C)cc3)c21 (stereo unspecified)	-1	-2	7	2	-2	-7
CC(=O)Nc1sc(C)c(C)c1C(=O)OCCOc1ccccc1	1	1	-1	4	-3	-3
CCCCN(CC)CCCNC(=O)c1cn(CC)c2ccc(S(=O)(=O)N3CCc4ccccc4C3)cc2c1=O	1	6	0	-8	-1	36*

High-throughput results deposited in PubChem BioAssay by The Scripps Research Institute Molecular Screening Center.
